The target in experiment [1] is Cellular tumor antigen p53 (Homo sapiens) (UniProt P04637). The experiment is described as follows: Primary qHTS for small molecule compounds that upregulate eGFP-tagged delta133p53alpha (in N-terminal) cells. (AID 2060322).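 For activation: cells pre-induced with doxycycline then dosed without doxycycline; 0% = DMSO vehicle and 100% = reference activator.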 Note: nearly all actives have a fitted effect of over 75% in size. Note: potency is the fitted concentration of half-maximal effect. To be noted: NCI-H358 eGFP-delta133p53alpha fluorescence, 24 h; activation: hits give high values. The gist of the method: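 NCI-H358 cells pre-induced 24 h with 10 ng/ml doxycycline for eGFP-delta133p53alpha, plated dox-free and exposed 24 h at 37C to titrated compounds. Fixed, Hoechst-stained; gated GFP peak intensity by laser scanning cytometry, normalized to DMSO (0%) and 57.5 uM 5-azacytidine (100%).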

Experiment [2] addresses Aldehyde dehydrogenase, mitochondrial (Homo sapiens) (UniProt P05091). The experiment is described as follows: qHTS for Inhibitors of the Aldehyde Dehydrogenase Family (ALDH2) Primary screen (AID 2061308).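 Note: plate controls were vehicle for no effect and reference inhibitor for full effect; nearly all actives have a fitted effect of over 55% in size.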 The settings on record: ALDH2 enzyme inhibition qHTS, 1536-well; series mostly up to 56 µM. A general note: In qHTS, concentration-response curves come from the screen itself.

For experiment [3], the target named is Retinaldehyde dehydrogenase 3 (Homo sapiens) (UniProt P47895). The experiment is described as follows: qHTS for Inhibitors of the Aldehyde Dehydrogenase Family (ALDH1A3) Validation screen (AID 2061312). Note: nearly all actives have a fitted effect of over 45% in size. Note: potency is the fitted concentration of half-maximal effect. To be noted: ALDH1A3 enzyme inhibition qHTS validation, fluorescence; series mostly up to 84.7 µM.
Experiment [4] has the same target. In words: qHTS for Inhibitors of the Aldehyde Dehydrogenase Family (ALDH1A3) Primary screen (AID 2061315).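 Note: plate controls were DMSO vehicle for no effect and reference inhibitor for full effect.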 The settings on record: ALDH inhibition qHTS; series mostly up to 56 µM.
The nature of experiment [5]: BET inhibitor-based combinations targeting novel dependencies in MECOM-rearranged (r) AML: SET-2 cell line (AID 2202231).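 For viability: plate controls were DMSO treated cells for no effect and wells without cells for full effect.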 Note: nearly all actives have a fitted effect of over 35% in size. Note: potency is the fitted concentration of half-maximal effect. To be noted: SET-2 AML cells viability, CellTiter-Glo luminescence, 48 h; viability: hits give low values, concentration not given here. Put shortly:
(§1)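 Cells were plated at 500 per well and exposed to an 11-point dose series of each drug for 48 hr. Viability was measured by CellTiter-Glo luminescence, normalized to DMSO and empty-well controls, and summarized as AUC and per-cell-line Z-AUC.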
Background: ATP-based viability assays read luminescence as a measure of living cells.

A short description of experiment [6]: BET inhibitor-based combinations targeting novel dependencies in MECOM-rearranged (r) AML: OCI-AML3 cell line (AID 2202232). Note: nearly all actives have a fitted effect of over 35% in size. Note: potency is the fitted concentration of half-maximal effect. The settings on record: CellTiter-Glo luminescence, 48 h; Potency: OCI-AML3 viability; series mostly up to 46 µM. The gist of the method: as §1
The nature of experiment [7]: BET inhibitor-based combinations targeting novel dependencies in MECOM-rearranged (r) AML: MV-4-11 cell line (AID 2202233). Note: nearly all actives have a fitted effect of over 45% in size. Note: potency is the fitted concentration of half-maximal effect. To be noted: MV-4-11 AML viability, CellTiter-Glo luminescence, 48 h; series mostly up to 46 µM. The gist of the method: (§2)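 Activity is given as area under the curve and as Z-AUC, mean-centred within each cell line. It comes from 11-point dose curves normalized to DMSO and empty wells. CellTiter-Glo luminescence was read after 48 hr drug exposure of 500 cells/well.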

A short description of experiment [8]: BET inhibitor-based combinations targeting novel dependencies in MECOM-rearranged (r) AML: HNT-34 cell line (AID 2202234). Note: nearly all actives have a fitted effect of over 35% in size. Note: potency is the fitted concentration of half-maximal effect. To be noted: HNT-34 AML viability, CellTiter-Glo luminescence, 48 h; series mostly up to 46 µM. The gist of the method:
as §2

Experiment [9] can be described thus: BET inhibitor-based combinations targeting novel dependencies in MECOM-rearranged (r) AML: UCSD-AML1 cell line (AID 2202235). Note: nearly all actives have a fitted effect of over 40% in size. Note: potency is the fitted concentration of half-maximal effect. The settings on record: UCSD-AML1 AML cells viability, CellTiter-Glo, 48 h; series mostly up to 46 µM. Put shortly:
as §2

Experiment [10] can be described thus: BET inhibitor-based combinations targeting novel dependencies in MECOM-rearranged (r) AML: AML-191 cell line (AID 2202236; note: nearly all actives have a fitted effect of over 35% in size; note: potency is the fitted concentration of half-maximal effect). To be noted: AML-191 viability, CellTiter-Glo luminescence, 48 h; series mostly up to 46 µM. The gist of the method:
as §1

Experiment [11] in a line: BET inhibitor-based combinations targeting novel dependencies in MECOM-rearranged (r) AML: AML-194 cell line (AID 2202237; note: nearly all actives have a fitted effect of over 40% in size; note: potency is the fitted concentration of half-maximal effect). The settings on record: AML-194 (MECOM-r AML) viability, CellTiter-Glo, 48 h; series mostly up to 46 µM. The gist of the method: as §1

Several values for one entry are separate records, joined by “and”; a condition that tells them apart may be missing. Equal values may be shown once. Results filed as inconclusive are left out. Values without a mark were called inactive. Activity calls are given as the source filed them. Calls come from the whole dose curve; as a rule, active = well fitted curve in the direction sought with a large enough effect; inconclusive = small, poorly fitted or top-dose-only effect, or another doubt; inactive = no such curve, though single readings can be large; an effect the other way counts as inactive or inconclusive.

A word on the viability: it is a read-out of living cells in per cent, often relative to untreated cells.

Cellular tumor antigen p53 (Homo sapiens), sequence (P04637 whole entry, looked up): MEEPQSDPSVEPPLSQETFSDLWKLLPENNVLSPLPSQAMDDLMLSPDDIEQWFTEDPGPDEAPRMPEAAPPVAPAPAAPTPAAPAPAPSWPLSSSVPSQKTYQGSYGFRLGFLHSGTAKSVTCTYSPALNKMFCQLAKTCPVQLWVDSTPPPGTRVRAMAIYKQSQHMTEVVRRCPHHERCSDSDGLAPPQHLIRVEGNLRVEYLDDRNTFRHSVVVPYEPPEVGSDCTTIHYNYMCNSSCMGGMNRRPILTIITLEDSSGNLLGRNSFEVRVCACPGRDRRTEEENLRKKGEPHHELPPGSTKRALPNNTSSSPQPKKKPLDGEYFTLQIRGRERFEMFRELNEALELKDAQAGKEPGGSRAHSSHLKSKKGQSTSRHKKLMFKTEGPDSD

As to `COc1cc2c(cc1-c1c(C)noc1C)ncc1[nH]c(=O)n([C@H](C)c3ccccn3)c12`, the activation in [1] is 5.5% and 9.55% and -13.4%. In addition, the Potency entry in experiment [2], in [3] and in [4] was “inactive” throughout. The Potency was 1.32 µM (active) in [5], 0.468 µM (active) in experiment [6] and 0.417 µM (active) in [7].
On to `CC(C)(C)C(=O)C(Oc1ccc(Cl)cc1)n1ccnc1` (stereo not drawn), for which the activation in experiment [1] was -37.9% and -2.39%. The Potency result in experiment [2], in [3] and in [4] was “inactive” in each case.
`CC[C@@]1(O)C(=O)OCc2c1cc1n(c2=O)Cc2cc3cc(O)ccc3nc2-1`: the Potency in experiment [1] was 1.51 µM (active) and 19.3 µM (active); in [5], 0.0332 µM (active); in [6] it was 0.0148 µM (active); in [7] it was 0.0066 µM (active); in experiment [8], 0.0074 µM (active); in experiment [9], 0.0132 µM (active). For the same compound, the Potency in [10] is 0.0132 µM (active). The Potency entry in experiment [2], in experiment [3] and in experiment [4] was “inactive” throughout.
`O=S(=O)(Cc1ccccc1)Nc1ccc(-c2ccc3c(cnn3-c3ccc(F)cc3)c2)c(C(F)(F)F)c1`: the activation in experiment [1] was -1.91%. The Potency entry in experiment [2], in experiment [3] and in [4] was “inactive” throughout.
Take `CC1(C)CCC(C)(C)c2cc([C@@H](O)C(=O)Nc3ccc(C(=O)O)cc3F)ccc21`: the activation in [1] is -4.77%. The Potency result in [2], in experiment [3] and in [4] was “inactive” each time.
In the case of `Cn1c(=O)c2c(ncn2Cc2ccc(C(C)(C)C)cc2)n(C)c1=O`, in [1], the activation is -5.25%. The Potency result in experiment [2], in [3] and in experiment [4] was “inactive” throughout.
For the compound `COc1cc2nc(C3CC3)nc(N3CCN(c4ccccc4OC)CC3)c2cc1OC`, the Potency in experiment [1] is 16.9 µM (active). Also, the Potency result in experiment [2], in [3] and in experiment [4] was “inactive” each time.
On to `OC1(CN2CCC(COc3noc4cccc(O[C@@H]5CCOC5)c34)CC2)CCOCC1`, for which, in experiment [1], the activation was 3.82%. For the same compound, the Potency entry in [2], in [3] and in [4] was “inactive” in each case.
On to `CCN[C@@H]1C[C@H](N)[C@@H](O[C@H]2OC(CN)=CC[C@H]2N)[C@H](O)[C@H]1O[C@H]1OC[C@](C)(O)[C@H](NC)[C@H]1O`, for which, in [1], the activation is 10.5% and 9.67%. Further, the Potency entry in experiment [2], in experiment [3] and in [4] was “inactive” in each case.
Turning to `CCCCC(=O)N1c2ccccc2NC2=C(C(=O)CCC2)C1c1ccccc1Cl` (stereo not drawn), the activation in [1] was -4.77%. Further, the Potency result in [2], in experiment [3] and in [4] was “inactive” throughout.
With `Cc1ccc2nc(N)[nH]c(=O)c2c1Sc1ccncc1`, the activation in [1] was -10% and -17.7%. Moreover, the Potency result in [2] and in [4] was “inactive” in each case. In addition, the Potency in experiment [3] is 7.94 µM (active).
Turning to `O=C(CSc1nc2c(c(=O)n1-c1ccccc1)SCC2)Nc1ccc(-c2ccccc2)cn1`, in experiment [1], the activation was 11.5%. The Potency entry in experiment [2], in [3] and in experiment [4] was “inactive” throughout.
Turning to `CCN(CC)C(=O)C(c1ccccc1)N1CCN(c2ccc(NC(=O)c3ccccc3-c3cccnc3)cc2F)CC1` (stereo not drawn), in experiment [1], the activation is -6.21%. Further, the Potency entry in experiment [2], in experiment [3] and in experiment [4] was “inactive” throughout.
Take `COc1cccc(CNc2ccc(S(=O)(=O)Nc3nc4ccccc4s3)cc2)c1O`: the activation in [1] was -10.5%. For the same compound, the Potency result in experiment [2], in experiment [3] and in experiment [4] was “inactive” throughout.
For `CS(=O)(=O)Nc1ccc2oc3c(OC(F)F)ccc(C(=O)Nc4c(Cl)cncc4Cl)c3c2c1`, in experiment [1], the activation is 22%. Besides, the Potency entry in experiment [2], in [3] and in experiment [4] was “inactive” in each case.
`CCCCc1oc2ccc(NS(C)(=O)=O)cc2c1C(=O)c1ccc(OCCCN(CCCC)CCCC)cc1`: the activation in experiment [1] was 2.56%. The Potency entry in experiment [2], in experiment [3] and in experiment [4] was “inactive” each time. Also, the Potency in [5] is 18.6 µM (active); in experiment [6], 14.8 µM (active); in experiment [7], 10.5 µM (active); in experiment [8], 11.8 µM (active); in [9] it was 10.5 µM (active); in experiment [10], 10.5 µM (active). The Potency in [11] is 10.5 µM (active).
Take `Cc1nnc(C(C)C)n1C1CC2CCC(C1)N2CCC(NC(=O)C1CCC(F)(F)CC1)c1ccccc1` (stereo not drawn): the activation in [1] is -3.82%. Moreover, the Potency result in experiment [2], in experiment [3], in experiment [4], in experiment [6], in experiment [7] and in [8] was “inactive” throughout. For the same compound, the Potency result in [9], in [10] and in experiment [11] was “inactive” in each case. Also, the viability in [5] is 109%.
In the case of `O=C(O)CC1CCC(c2ccc(-c3ccc(Nc4ccc(C(F)(F)F)nc4)cn3)cc2)CC1` (stereo not drawn), in [1], the activation is -9.55%. Moreover, the Potency result in experiment [2], in [3], in [4], in experiment [6], in experiment [7] and in experiment [9] was “inactive” each time. The Potency entry in experiment [10] and in experiment [11] was “inactive” throughout. Moreover, the viability in [5] is 114%.
For the compound `C#CC[C@H](c1nc2cc(Cl)ccc2c(=O)n1Nc1ccccc1)N(CCCN)C(=O)c1cccc(Cl)c1F`, the Potency is 4.78 µM (active) in experiment [1]; 10.5 µM (active) in experiment [5]; 0.59 µM (active) in [6]; 1.05 µM (active) in experiment [7]; 0.372 µM (active) in [8]; 1.05 µM (active) in experiment [9]. Moreover, the Potency in experiment [10] and in experiment [11] was 3.32 µM (active) throughout. For the same compound, the Potency entry in experiment [2], in [3] and in [4] was “inactive” throughout.
As to `O=P(O)(O)C(O)(Cc1cccnc1)P(=O)(O)O`, in experiment [1], the activation is 20.9% and -4.4% and 7.64%. Also, the Potency entry in [2], in experiment [3], in experiment [4], in [6], in [7] and in experiment [8] was “inactive” each time. The Potency result in [9], in [10] and in experiment [11] was “inactive” in each case. Besides, in [5], the viability was 110%.
For `COc1cc(-c2nn(C3CCC(N4CCN(C(C)=O)CC4)CC3)c3ncnc(N)c23)ccc1NC(=O)c1cc2ccccc2n1C` (stereo not drawn), the activation in [1] was 17.1%. Further, the Potency entry in experiment [2], in experiment [3] and in experiment [4] was “inactive” in each case. The Potency was 9.34 µM (active) in [5]; 7.42 µM (active) in experiment [6]; 9.34 µM (active) in experiment [7]; 2.09 µM (active) in experiment [8]; 5.9 µM (active) in [10]; 4.17 µM (active) in [11].

The values above are taken from PubChem BioAssay (NCATS).
